# Source: PubChem BioAssay AID897 (National Center for Advancing Translational Sciences (NCATS), 2007)
# This is one part of the list. A call without a number means that no potency is given here. Inconclusive results are not listed. Active and inactive are the calls of the source. The call rests on the fitted dose curve; in most records, active means well fitted inhibition curve with a large enough effect in the main read-out, with a control signal flat (not every such curve was filed as active); inconclusive means small, poorly fitted or top-dose-only effect, or a change in a side signal; inactive means no such curve, though single readings can be large or run the other way.
# Target: Caspase-7 (Homo sapiens) (UniProt P55210)
# Sequence (P55210 24-198 limits assumed): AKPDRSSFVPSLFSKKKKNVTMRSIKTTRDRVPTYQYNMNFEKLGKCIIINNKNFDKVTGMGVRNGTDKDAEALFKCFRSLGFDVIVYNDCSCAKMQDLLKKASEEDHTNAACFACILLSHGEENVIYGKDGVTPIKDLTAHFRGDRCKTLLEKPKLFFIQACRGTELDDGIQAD
# Sequence (P55210 207-303 limits assumed): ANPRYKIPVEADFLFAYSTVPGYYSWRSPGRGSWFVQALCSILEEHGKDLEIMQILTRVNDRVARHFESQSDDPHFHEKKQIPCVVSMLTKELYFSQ
# Test: Confirmation Concentration-Response Assay for Allosteric/Competitive Inhibitors of Caspase-7
# Conditions: recombinant caspase-7, fluorogenic substrate cleavage; series mostly up to 57.5 µM
# From the text: NIH Molecular Libraries Screening Centers Network [MLSCN]
# NIH Chemical Genomics Center [NCGC]
# PI Name: Dr. James Wells,
# Dr. Enrique Perez-Paya, Dr.Janice Williams, Dr. Dennis Wolan, a person
# The caspases (Cysteine Aspartyl Protease) comprise a related family of 14 dimeric proteases that are critical mediators of apoptosis (programmed cell death) and inflammation. The caspases represent an important class of drug targets for stroke, ischemia, cancer and inflammatory diseases. […] One goal of this project was to identify compounds that act as allosteric inhibitors via stabilizing the procaspase form of the enzyme. Previous work in Well's laboratory has shown that such allosteric inhibitors can be identified and these act by binding at the dimer interface of enzyme (Hardy, Lam et al., 2004).
# The biochemical assay was configured using purified caspase 7 at a high enzyme concentration to promote formation of the homodimers and thus facilitate the identification of allosteric inhibitors. […] After initiation of the assay with substrate the plates were rapidly read using an automated robotic system (Kalypsys, Inc.) to maintain consistent timing. […]
# Caspase 7 was prepared in buffer (50 mM HEPES pH 7.5, 50 mM KCl, 200 mM NaCl, 10 mM DTT, 0.1% CHAPS) at a concentration of 66.6 nM and 3 uL was dispensed to all wells using black solid Kalypsys 1536-well plates. […] The plates were then exposed using 405 nm excitation/520 nm emission filters for 4 sec and read at 20 sec intervals for 3 min. […]
# Concentration-response curves were fitted to the data calculated from slope of the linear regression of fluorescent intensity versus time (the rate). The concentration-effect curves were then classified based on curve quality (r2), response magnitude and degree of measured activity. […] Inconclusive compounds had appreciable concentration-dependent effects on both the measured rate and the interpolated basal fluorescence intensity at the start of the reaction but where the basal fluorescent intensity was marginal (e.g. < 10-fold). […]
row,SMILES,Potency
1,N#CC1=C(N)Oc2cc(O)ccc2C1C1CCCCC1 (stereo not drawn),25.1 µM (active)
2,CCN1C(=O)/C(=C2/Sc3ccccc3N2CCCS(=O)(=O)O)SC1=S,inactive
3,Cc1nc2c(C(=O)NCc3ccc4c(c3)OCO4)c[nH]n2c(=O)c1Cc1ccccc1F,inactive
